The structures appear in SMILES notation. Out of some 340,000 compounds screened, about 530 (0.16%) were called active. Not shown: some 2% with an inconclusive outcome. The sample holds actives, similar compounds and a random draw of the others, so the mix is not that of the screen. Values without a mark were called inactive. Cut-off read from the data, not from the text of the source: active = activity change below about -80%; inconclusive = between about -30% and that limit; inactive = weaker than that.

The results in this text go back to PubChem BioAssay AID540267 (National Center for Advancing Translational Sciences (NCATS), 2011).
% is set by controls: 0 for no effect and ±100 for the full control effect.

The experiment can be described thus: Small Molecules that selectively kill Giardia lamblia: qHTS.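 Note: parasites exposed to compound for two days anaerobically before the ATP read.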 The following applies: Giardia lamblia trophozoite viability; at 7.66 µM; stronger effect = lower value. The source says:
Giardia lamblia is a human pathogen afflicting impoverished nations, and the most common cause of outbreaks of diarrhea in the United States. Giardia has been classified by the CDC as a category B bioterrorism organism. The favored anti giardiasis drugs in the US are metronidazole or tinidazole, compounds that have undesirable side effects. Moreover, increasing resistance to drug regimes and recurrence are a concern. It is thus clear that alternative drug treatments are needed.
In a collaboration between the University of Maryland, College Park and the NIH Chemical Genomics Center, a bioluminescence Giardia viability assay based on the trophozoites' ATP content was developed. This assay is suitable for high throughput screening, and miniaturized the assay for compound screening in 1536-well plates. The goal of the project is to screen the Molecular Libraries Small Molecule Repository (MLSMR) for compounds that selectively kill Giardia trophozoites.
NIH Chemical Genomics Center [NCGC]
NIH Molecular Libraries Probe Centers Network [MLPCN]
Assay Submitter (PI): Osnat Herzberg, University of Maryland, College Park, MD.
1. Dispense 2 ul/well media
2. Dispense 23 nl/well compounds
3. Dispense 4 ul/well Giardia trophozoites at a concentration of 100 cells/well
4. Incubate 48 hrs at 37 deg C anaerobically
5. Dispense 4 ul/well ATPLite 1-Step Luminescence assay kit
6. Incubate 15-30 min at room temperature
7. Read luminescence signal on ViewLux plate reader
For `C=CCCN(C(Cc1ccccc1)C(=O)OC)S(=O)(=O)c1cc(Br)ccc1Br` (stereo unspecified), the activity change is -13%. Regarding `CCCCNC(=O)Cn1c(SCc2cccc(Cl)c2)nc2ccncc21`, the activity change is 12.3%. On to `O=C(N/N=C/c1ccc([N+](=O)[O-])o1)c1cn(-c2ccccc2)nc1-c1ccc(F)cc1`, for which the activity change was -93% (active). On to `CCOCCCNC(=O)C(NC(=O)CNC(=O)c1ccccc1)c1ccc(OC)cc1` (stereo unspecified), for which the activity change was -20.4%. In the case of `CCNC(=O)Nc1ccc(S(=O)(=O)Nc2cnc(C)nc2C)cc1` it was -28.2%; in that of `Cc1ccccc1NCC(=O)N/N=C\c1ccc([N+](=O)[O-])s1`, -89.1% (active). As to `COc1ccc(OCCn2ccnc2C)cc1`, the activity change was 8.15%. On to `Brc1nc2ncnc(NCc3ccco3)c2[nH]1`, for which the activity change is -4.89%. On to `Cc1cccc(NS(=O)(=O)c2ccc(-c3cnc(C4CC4)o3)cc2)c1`, for which the activity change is 23.1%. In the case of `CCOc1ccc(C(C)=O)cc1CSc1nnc(-c2ccncc2)n1CCOC` it was 1.79%. Regarding `CC1(C)OC(=O)N2CCc3ccccc3C21C` (stereo unspecified), the activity change is -12.9%. Then `CN(CCO)c1ccc(/C=N/Nc2nncc3ccccc23)cc1`, with -87.9% (active). For the compound `N#Cc1c(N)nc2c(c1N)CC(C(F)(F)F)O2` (stereo unspecified), the activity change was -7.55%. Then `Cc1noc(C)c1NC(=O)Nc1cccc2c1O[C@H](CN(C)C(=O)Nc1ccccc1)[C@@H](C)CN([C@H](C)CO)C2=O`, with 8.07%; and `O=S(=O)(Nc1cccc2cccnc12)c1cccc2cccnc12`, with -17.9%. As to `O=C1C2C(c3ccccc3)CC=CC2C(c2ccoc2)N1Cc1ccccc1` (stereo unspecified), the activity change was -9.66%.

Regarding `O=C(c1ccc(N2CCOCC2)c([N+](=O)[O-])c1)N1CCN(c2ccccc2F)CC1`, the activity change is 8.07%.

On to `O=C(c1cccc(F)c1)N1CCN(c2ccc([N+](=O)[O-])c(N3CCCCC3)c2)CC1`, for which the activity change is 5.61%. On to `N/C(=N/O)c1cccn1Cc1ccccc1[N+](=O)[O-]`, for which the activity change was -2.12%. On to `COc1cc(OC)c2c(c1C(CCN1CCCCC1)c1ccc(N(C)C)cc1)OC(=O)CC2c1ccc(N(C)C)cc1` (stereo unspecified), for which the activity change is 7.67%. Then `O=[N+]([O-])c1ccc(C=Nc2ccc(Cl)cc2Cl)s1`, with 12%. With `O=C(Nc1cccc([N+](=O)[O-])c1)c1ccc2c(c1)OCO2`, the activity change is 7.08%. As for `CN1C(=O)c2ccc(C(=O)Nc3ccc(Br)cn3)cc2C1=O`, the activity change is 6.68%. In the case of `O=C(Nc1cccc(Cl)c1)c1cc(S(=O)(=O)N2CCCCC2)c[nH]1` it was -28.5%. In the case of `Cc1ccc(CNC(=O)C2(C(F)(F)F)C/C(=C\CCO)CCCO2)o1` (stereo unspecified) it was -14.6%; in that of `COc1ccc(S(=O)(=O)N2CCN(c3ccc(F)cc3)CC2)cc1-c1noc(C)n1`, 5.27%; in that of `COc1ccc(S(=O)(=O)Nc2cccc3cccnc23)c(N)c1`, -6.45%.

Take `COC(=O)N/N=C/c1c[n+]([O-])c2ccccc2[n+]1[O-]`: the activity change was -80.1% (active). Turning to `O=C(CN1C(=O)NC2(CCCCCC2)C1=O)NCc1cccs1`, the activity change was -9.8%. With `CCN(CC)S(=O)(=O)c1cc(C(=O)Nc2cc(S(=O)(=O)N3CCOCC3)ccc2N2CCCC2)ccc1F`, the activity change was -19.1%.

With `O=C(c1ccco1)N(Cc1cccs1)c1ccc(O)cc1`, the activity change is -7.42%. Regarding `COc1ccc(C2NC(=O)N(C)C(C)=C2[N+](=O)[O-])cc1` (stereo unspecified), the activity change is 22.3%. For `CNC(=O)[C@]1(C(F)(F)F)C[C@H](CCc2ccccc2)CCCO1`, the activity change is -0.81%. Turning to `COC(=O)[C@]1(C)N[C@H](c2ccc(-c3ccc(Cl)c(Cl)c3)cc2)[C@@H]2C(=O)N(C)C(=O)[C@@H]21`, the activity change was -3.14%. For the compound `O=C(c1ccc2c(=O)n(Cc3ccco3)c(=S)[nH]c2c1)N1CCCC1`, the activity change is 4.07%. In the case of `c1ccc2c(C[n+]3csc4ccccc43)cccc2c1` it was 3.49%; in that of `O=C1c2ccccc2C(=O)N1c1ccc(S(=O)(=O)N2CCOCC2)c2ccccc12`, -26.6%; in that of `O=C(/C=C/c1ccc([N+](=O)[O-])o1)NNC(=O)c1ccc(F)cc1`, 2.18%. Then `O=[N+]([O-])/C=C1\CCCCCN1`, with -16.8%; and `CC1(C)c2[nH]c3ccccc3c2C[C@H]2C(=O)N(N)CC(=O)N21`, with -11.4%. Take `O=C(c1ccc2nc(N3CCOCC3)sc2c1)N1CCN(c2ccc(Cl)cc2)CC1`: the activity change was -10.4%.

Turning to `COc1ccc(-c2ccc(OC)c(C3C4C=CCC(C)C4C(=O)N3Cc3ccccc3)c2)cc1C` (stereo unspecified), the activity change is 12.9%. Consider `C=CCSc1nnc(N2C(=O)C(O)=C(C(=O)c3ccco3)C2c2ccc(F)cc2)s1` (stereo unspecified), for which the activity change is -13.6%. In the case of `CCOc1ccc(N(C)Cc2cc(=O)oc3ccc(OC)cc23)cc1` it was 0.548%.

As for `COC(=O)C(C)N=Cc1ccccc1` (stereo unspecified), the activity change was -3.67%.

Regarding `O=c1c([N+](=O)[O-])cccn1Cc1ccc(F)cc1Cl`, the activity change was -94.3% (active). `Oc1ccc(Br)cc1C1C=C(c2ccc3c(c2)OCO3)NC(c2ccc(Cl)cc2)N1` (stereo unspecified): the activity change is -6.54%.

`CC(=NNC(=O)c1ccncc1)c1ccc(Cl)c(Cl)c1`: the activity change was -4.59%. Turning to `CC(C)c1cc(C(=O)N/N=C/C(Br)=C/c2ccccc2)n[nH]1`, the activity change is 15.8%. In the case of `C/C(=N\Nc1nncc2ccccc12)c1ccc(Cl)c([N+](=O)[O-])c1`, the activity change is -7.6%. `Cc1ccc2oc(C(=O)N3CCN(C)C[C@@H]3C(C)C)c(C)c2c1`: the activity change was 11.8%. As to `Cc1ccc(-c2ccc(=O)n(Cc3ccc(F)cc3Cl)n2)cc1`, the activity change is -0.457%.

Turning to `CCOc1nc(NCCN2CCOCC2)nc(Nc2ccc(C)cc2)n1`, the activity change was 17.9%.

Consider `CC(=O)OCC(NC(=O)C(Cc1ccccc1)NC(=O)OC(C)(C)C)C1OC(n2ccc(=O)[nH]c2=O)C(OC(C)=O)C1OC(C)=O` (stereo unspecified), for which the activity change is -16.1%.

In the case of `COc1ccc(Cn2c(=O)[nH]c3cc(C(=O)N4CCN(C(=O)c5ccco5)CC4)ccc3c2=O)cc1`, the activity change is -2.35%. On to `O=C(NCC1CC1)C1(C(F)(F)F)C/C(=C\CCO)CCCO1` (stereo unspecified), for which the activity change was -14.8%. `Cc1ccc(-c2nn(-c3ccccc3)cc2C(=O)NC2CCC(O)CC2)cc1` (stereo unspecified): the activity change was 4.06%. On to `COc1ccc(C(=O)Nc2cccc(NC(=O)c3ccc(OC)cc3OC)n2)c(OC)c1`, for which the activity change is -19%. Turning to `CCCCN(C1CCS(=O)(=O)C1)S(=O)(=O)c1ccc(C(C)C)cc1` (stereo unspecified), the activity change is -8.89%. For `Cc1ccc(-c2nc(=N)sn2Cc2ccccc2)cc1`, the activity change is 24.2%.

Turning to `Cc1noc(NS(=O)(=O)c2ccc(NC(=O)c3oc4ccc(F)cc4c3C)cc2)c1C`, the activity change is 6.55%. In the case of `CC(C)Cc1nnc(NC(=O)CCc2ccccc2)s1` it was -6.99%; in that of `O=[N+]([O-])c1ccc(S(=O)(=O)N2CCN(c3nc(-c4ccccc4)nc4ccccc34)CC2)cc1`, -1.14%.

Turning to `O=C(Cc1c(F)cccc1Cl)Nc1ncc([N+](=O)[O-])s1`, the activity change was -90.9% (active). Regarding `O=C(Nc1cccc(O)c1)c1ccc(C(=O)c2ccccc2)o1`, the activity change is -8.06%. `C=C1CCN(C(CC(C)C)C(=O)NCc2cc(OC)c(OC)c(OC)c2)S(=O)(=O)c2ccccc21` (stereo unspecified): the activity change is -2.48%. On to `O=C(NCc1ccccn1)[C@]1(C(F)(F)F)C[C@H](CCc2ccccc2)CCCO1`, for which the activity change was -0.242%.

With `CCOC(=O)CSc1nnc(CNC(=O)c2ccco2)n1-c1ccc(F)cc1`, the activity change was -0.714%.

Consider `COC(=O)c1ccc(NC(=O)CN(c2ccc(C)cc2)S(=O)(=O)c2c(C)n[nH]c2C)cc1`, for which the activity change is 12.5%. As to `COC(=O)CCc1ccccc1S(=O)(=O)N(CCC(=O)OC)Cc1ccccc1`, the activity change was 9.42%.

As for `COC(=O)c1ccc(OCC(O)CN(CCO)CC(O)Cn2ccc3ccccc32)cc1` (stereo unspecified), the activity change is 8.7%.

Consider `CCCCCCC1(C)NC(c2ccc3c(c2)OCO3)=CC(c2ccccc2O)N1` (stereo unspecified), for which the activity change was -22.5%. In the case of `c1ccc2cc3c(NCCN4CCOCC4)ccnc3cc2c1`, the activity change is -97.2% (active). `CN(c1ccc2nc3ccccc3c(=O)n2n1)C1CCCCC1`: the activity change was -82.4% (active). Regarding `Cc1ccc(C(=O)N2CCN(C3CCCCC3)CC2)s1`, the activity change is 2.7%. For the compound `Cc1ccc(Nc2c(-c3ccc(C)s3)nc3ccccn23)cc1`, the activity change is 1.31%. In the case of `CC1CC(C)CN(c2oc(-c3ccc(OCc4ccc(Cl)cc4)cc3)nc2C#N)C1` (stereo unspecified) it was 25.3%; in that of `CCOc1ccc(C(=O)NC(C(=O)NCc2ccccn2)C(C)C)cc1` (stereo unspecified), -4.15%. Turning to `CCc1nn(CC(=O)N2CCN(CC)CC2)c(=O)c2cccn12`, the activity change is -17.4%. In the case of `O=c1onc(-c2c(F)cccc2F)n1-c1ccccc1Cl` it was -18.5%; in that of `COc1ccc(C(CCN2CCOCC2)c2c(OC)cc(OC)c3c2OC(=O)CC3c2ccc(OC)cc2)cc1` (stereo unspecified), 12.9%. As for `COc1ccc(CN(Cc2ccccc2)C(=O)c2ccc(O)cc2)cc1COc1ccc(NC(C)=O)cc1`, the activity change is 41.3%. Turning to `Cc1ccc(N2C(=O)C3C(c4ccccc4)(C2=O)C3(c2ccccc2)c2ccccc2)cc1` (stereo unspecified), the activity change was 6.33%. Regarding `Cc1nn(CCOc2ccc(Br)cc2)c(C)c1[N+](=O)[O-]`, the activity change is -11%.

Turning to `CC(=O)c1c(C)n([O-])c2ccccc2[n+]1=O`, the activity change is -80.7% (active). Then `O=C(Nc1ccc(Br)cn1)c1ccc([N+](=O)[O-])cc1Cl`, with -28.4%; and `O=C(c1cccc(F)c1)N1CCN(c2ccc([N+](=O)[O-])c3cccnc23)CC1`, with -82.8% (active). Then `Cc1c(C=O)c2ccccc2n1CC(=O)O`, with 21.1%.

Regarding `CC(C)Cn1c(N)c(C(=O)COC(=O)C2CCCN2C(=O)c2cccs2)c(=O)n(C)c1=O` (stereo unspecified), the activity change is 20.2%. Turning to `c1ccc(Cn2nnc3c(N4CCCCC4)ncnc32)cc1`, the activity change is 6.21%. In the case of `COc1ccc2nc(N3C(=O)C(O)=C(C(=O)c4ccco4)C3c3ccco3)sc2c1` (stereo unspecified), the activity change was 1.49%. Take `[O-][n+]1ccc(OCc2ccccc2)cc1`: the activity change was 23.2%. On to `O=C(Nc1ncc([N+](=O)[O-])s1)C1COc2ccccc2O1` (stereo unspecified), for which the activity change is -95.9% (active). With `COc1cc(SC)ccc1C(=O)Nc1nc(C)cs1`, the activity change is -94.7% (active). In the case of `COc1ccc(C2CC(O)(c3ccccc3)Oc3cc(C)cc(C)c32)cc1` (stereo unspecified), the activity change is -2.28%. For the compound `CCOc1ccc(NC(=O)CN(C)C(=O)Cn2c(=O)cnc3ccccc32)cc1OCC`, the activity change is 3.18%.
